Among all 5,500 compounds or so, about 2,000 (36%) were called active. About 18% were inconclusive and are not listed. No stated cut-off is given here; in the data, active means normalized growth mostly below about 0.91 (no sharp cut-off); inconclusive means no clear call, values can overlap the other calls; inactive means mostly above about 0.92. The list shows a part of the results.
Test: chemical genetic growth profiling, strain panel (AID 1159580);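 further: tested at 20 µM; growth read once vehicle control cultures reached saturation at 30 °C; 1 = growth at the plate median or of vehicle wells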
Conditions: growth OD

Measured: normalized growth

COc1cccc(CC(=O)NN)c1
inactive: S. cerevisiae deletion strains, locus YAL013W, strain DEP1, stronger effect = lower value 0.982 | S. cerevisiae deletion strains, locus YBR229C, strain ROT2, stronger effect = lower value 1.02 | S. cerevisiae deletion strains, locus YDL101C, strain DUN1, stronger effect = lower value 1.05 | S. cerevisiae deletion strains, locus YDL134C, strain PPH21, stronger effect = lower value 0.995 | S. cerevisiae deletion strains, locus YDR150W, strain NUM1, stronger effect = lower value 1.03 | S. cerevisiae deletion strains, locus YEL061C, strain CIN8, stronger effect = lower value 1 | S. cerevisiae deletion strains, locus YGR078C, strain PAC10, stronger effect = lower value 1.04 | S. cerevisiae deletion strains, locus YGR229C, strain SMI1, stronger effect = lower value 0.999 | S. cerevisiae deletion strains, locus YHR030C, strain SLT2, stronger effect = lower value 1.06 | S. cerevisiae deletion strains, locus YHR087W, strain rtc3, stronger effect = lower value 0.971 | S. cerevisiae deletion strains, locus YJL187C, strain SWE1, stronger effect = lower value 0.981 | S. cerevisiae deletion strains, locus YJR043C, strain POL32, stronger effect = lower value 1.02 | S. cerevisiae deletion strains, locus YJR075W, strain HOC1, stronger effect = lower value 0.991 | S. cerevisiae deletion strains, locus YKL190W, strain CNB1, stronger effect = lower value 1 | S. cerevisiae deletion strains, locus YLR039C, strain RIC1, stronger effect = lower value 1.02 | S. cerevisiae deletion strains, locus YLR058C, strain SHM2 (second series), stronger effect = lower value 0.987 | S. cerevisiae deletion strains, locus YLR085C, strain ARP6, stronger effect = lower value 0.995 | S. cerevisiae deletion strains, locus YLR262C, strain YPT6, stronger effect = lower value 0.98 | S. cerevisiae deletion strains, locus YML094W, strain GIM5, stronger effect = lower value 0.982 | S. cerevisiae deletion strains, locus YMR219W, strain ESC1, stronger effect = lower value 0.986 | S. cerevisiae deletion strains, locus YMR263W, strain SAP30, stronger effect = lower value 1 | S. cerevisiae deletion strains, locus YMR307W, strain GAS1, stronger effect = lower value 0.987 | S. cerevisiae deletion strains, locus YNL153C, strain GIM3, stronger effect = lower value 1.04 | S. cerevisiae deletion strains, locus YNL298W, strain CLA4 (second series), stronger effect = lower value 1.02 | S. cerevisiae deletion strains, locus YNL322C, strain KRE1, stronger effect = lower value 1.01 | S. cerevisiae deletion strains, locus YNR030W, strain Alg12, stronger effect = lower value 0.986 | S. cerevisiae deletion strains, locus YPL055C, strain LGE1, stronger effect = lower value 0.96 | S. cerevisiae deletion strains, locus YPL241C, strain CIN2, stronger effect = lower value 1.01 | S. cerevisiae deletion strains, locus YPR135W, strain CTF4, stronger effect = lower value 1.04 | S. cerevisiae strains, strain wild type, stronger effect = lower value 1.02
